# According to PubChem BioAssay AID1578 (Sanford-Burnham Center for Chemical Genomics, 2009):
# Hit rate of the full screen: of about 290,000 compounds, about 3,000 (1%) were called active. Many of the other results were omitted from the sample, so actives are more common in it than they were. A number with no mark means an inactive call. No stated cut-off is given here; in the data, active means inhibition mostly above about 36% (no sharp cut-off); inactive means mostly below about 34%.
# Experiment: inhibition of NOD1-driven NF-kB reporter – cell-based, luminescence, uHTS, primary screen (AID 1578);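 further: HEK-293T reporter cells stimulated with the NOD1 agonist gamma-tri-DAP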
# Conditions: NOD1-driven NF-kB luciferase reporter cells, at 4 µM, stronger effect = higher value
row,SMILES,inhibition
1,Cc1sc2ncnc(NC3CCN(Cc4ccccc4)CC3)c2c1C,42.7%
2,C=CCn1c(COc2ccc(Cl)cc2)nnc1SCC(=O)N/N=C/c1ccccc1,1.1%
3,CCN(CC)C(=O)CSc1nnc([C@H](Cc2c[nH]c3ccccc23)NC(=O)OC(C)(C)C)o1,-14.8%
4,COc1cccc(C=Nc2cccnc2)c1O,-7.3%
5,O=C(CSc1nnc(C2CC2)n1CC1CCCO1)Nc1ccccc1Cl (stereo not given),-9%
6,O=C(CSc1nc2ncc(Br)cc2[nH]1)c1ccc([N+](=O)[O-])cc1,-15.6%
7,COc1c(Cl)cc(-c2noc(C)c2C(=O)NCCc2ccc(C)cc2)cc1Cl,-10.2%
8,COCC1CCN(C(=O)c2cc(COc3ccccc3SC)on2)C1 (stereo not given),-17.6%
9,CCCOC(=O)Cn1cnc2scc(-c3ccc(OC)cc3)c2c1=O,41.3%
10,CSc1ccc(CN2CCC(Cc3ccccc3)CC2)cc1,80.3% (active)
11,CN(C)c1ccc(NC(=O)c2cnsn2)cc1,65.7% (active)
12,O=C(COc1ccc(S(=O)(=O)N2CCOCC2)cc1Cl)NCc1ccccn1,-57.1%
13,NS(=O)(=O)c1ccc(CNC(=O)c2cccnc2Cl)cc1,-10.3%
14,O=C(CCN1C(=O)C2CC=CCC2C1=O)NC1CCCCC1 (stereo not given),44.9% (active)
15,COc1ccc(NC(=S)N2CCN(c3ccccn3)CC2)cc1,-4.7%
16,CCc1ccc2c(c1)C1(NN=C(c3ccc(C)cc3)S1)C(=O)N2 (stereo not given),15.2%
17,O=C(NCc1ccco1)c1c[nH]c2ccc(S(=O)(=O)N3CCOCC3)cc2c1=O,-21.1%
18,CCc1nc(SCC(=O)N2CCCc3ccccc32)c2oc3ccccc3c2n1,0.5%
19,Cc1ccccc1C(=O)Nc1ccccc1,-15.4%
20,Cc1cc2nc(-c3ccc(SCC(=O)NC(C)C)nc3)[nH]c2cc1C,23.9%
21,O=c1cc(NS(=O)(=O)c2ccccc2)nc(SCc2ccc(Cl)cc2)[nH]1,-1.1%
22,O=C(NNC(=S)Nc1ccc(Cl)c(Cl)c1)c1cccc([N+](=O)[O-])c1,-11.1%
23,Cc1ccc(CSc2nc3ccsc3c(=O)n2Cc2ccccn2)cc1,-0.8%
24,Cc1cccc(N=N/C(=C\O)C(=O)c2cccs2)c1,27%
25,O=C(Nc1cccc(S(=O)(=O)C(F)F)c1)c1ccc(Cl)c(S(=O)(=O)N2CCOCC2)c1,4.5%

row,SMILES,inhibition
1,CCOC(=O)c1cnc(Nc2nc3ccccc3o2)nc1CN1CCN(C)CC1,-1.5%
2,COc1cccc(CNC(=O)CCl)c1,73.9% (active)
3,O=c1[nH]nc(SCCS(=O)(=O)c2ccc(F)cc2)n1-c1ccccc1,-11.2%
4,COc1ccc(OC)c(C2=NS(=O)(=O)N(C)C(C(=O)N3CCC4(CC3)OCCO4)=C2)c1,-6.5%
5,Cc1c(NC(=O)C(C#N)=C2CCCCC2)c(=O)n(-c2ccccc2)n1C,-3.8%
6,O=C(NC1CCCCC1)c1ccc(S(=O)(=O)c2ccccc2Cl)c([N+](=O)[O-])c1,91.4% (active)
7,CCOc1cc2c3c(c1)C(C)CC(C)(C)N3C(=O)C2=O (stereo not given),-0.3%
8,C(=N\Nc1ccccn1)/c1ccc2c(c1)OCCO2,-30.1%
9,COc1ccc(CCNC(=O)COC(=O)/C=C/c2ccc(OCC#N)c(OC)c2)cc1,-30.9%
10,O=S(=O)(NC1CCCCC1)c1cccc(-c2nnc(-c3ccccc3)o2)c1,8.5%
11,COCCN(Cc1cc2cc(C)ccc2n2nnnc12)C(=S)Nc1ccc(C)cc1,10.5%
12,O=C(c1ccc(-c2nc3ccccc3s2)s1)N1CCOCC1,82.9% (active)
13,COc1ccc(C(=O)Nn2c(SCC(=O)NCC3CCCO3)nc3ccccc3c2=O)cc1 (stereo not given),64.6% (active)
14,COc1ccc(OC)c(S(=O)(=O)N2CCN3CCCC3C2)c1 (stereo not given),-16.6%
15,CCOC1(OCC)N=C(N)C2(C#N)C(c3ccc(NC(C)=O)cc3)C12C#N (stereo not given),-12.4%
16,CCc1nccn1Cc1cc(C=O)ccc1OC,15%
17,CC(Cl)C(=O)c1ccc2c(c1)CCN2C(=O)C1CC1 (stereo not given),43.8%
18,O=C(NNc1ccnc2cc(Cl)ccc12)C1CCCCC1,47.5% (active)
19,Nc1nc(Nc2ccccc2)nc2ccccc12,-85.2%
20,O=C(Nc1ccc(OC(F)(F)F)cc1)Nc1cccc([N+](=O)[O-])c1,75.1% (active)
21,Cc1nn(Cc2cccc(C(=O)Nn3cc([N+](=O)[O-])cn3)c2)c(C)c1[N+](=O)[O-],0.9%
22,Cc1ccc2nc(NC(=O)c3ccccc3F)sc2c1,-69.7%
23,Cc1ccccc1Nc1n[nH]c(C)c1[N+](=O)[O-],-24.5%
24,COc1ccc(Nc2nc3ccccc3nc2NS(=O)(=O)c2cccs2)cc1,39.2%
25,O=C(CCl)Nc1ccccc1Sc1ccccc1,21.3%

row,SMILES,inhibition
1,CC(=O)NC1(c2ccccc2)CCN(c2nc(C)cc(C)n2)CC1,-0.9%
2,O=S(=O)(NC1CC1)c1ccccc1,-1%
3,Fc1ccc2nc(Nc3nc4c(F)cc(F)cc4s3)sc2c1,2.7%
4,Oc1[nH]c2ccccc2c1C=Nc1ccc2c(c1)OCO2,14.2%
5,O=C(CSc1ncnc2scc(-c3ccccc3)c12)Nc1ccc(C(=O)O)cc1,24.9%
6,COc1ccc(-n2ncc3c(N4CCCCC4)ncnc32)cc1,87% (active)
7,CCn1c(=O)c([N+](=O)[O-])c(N2CCSCC2)c2ccccc21,8.8%
8,O=C(COC(=O)Cc1cccs1)Nc1ccc(F)c(F)c1F,-10.6%
9,Cc1ccccc1-n1c(C)cc(/C=N/Nc2ccc([N+](=O)[O-])cn2)c1C,-119%
10,CCn1c(SCC(=O)N2CCc3ccccc3C2)nc2sc(C)c(C)c2c1=O,20.4%
11,CCOc1ccc(/C=N/NC(=O)c2ccc(CSc3nc4ccccc4[nH]3)cc2)cc1,66.9% (active)
12,CCc1nnc(NC(=O)C2CCN(c3cnccn3)CC2)s1,-4.1%
13,COc1ccc(-n2c(Cn3nnc4ccccc43)n[nH]c2=S)cc1,12%
14,COC(=O)c1ccc(Cl)c(NC(=O)c2cccc([N+](=O)[O-])c2C)c1,-17.4%
15,CC(C)c1nnc(NC(=O)c2ccc3c(c2)OCO3)s1,62.9% (active)
16,Cc1cc(C(C)(C)C)ccc1OCCCCN1CCCC1,-74.5%
17,O=C1NN(c2ccccc2)C(=O)/C1=C/c1ccc(Sc2cccc3ccccc23)o1,74.7% (active)
18,O=C(Nc1ccccc1)Nc1cc([N+](=O)[O-])ccc1F,-17.9%
19,CC[C@@H]1CC=C[C@H]2[C@H]1C(=O)N(Cc1ccccc1)[C@H]2c1ccc(C(F)(F)F)cc1,-2.1%
20,CN1CCN(C(=O)CCC(=O)O)CC1,-14.8%
21,Cc1ccc(N/N=C2\CS(=O)(=O)N(C)c3ccsc32)cc1,58.9% (active)
22,COc1ccc(-c2ccc(/C=C3\C(=O)N(c4ccccc4)N=C3c3ccccc3)o2)c([N+](=O)[O-])c1,10.5%
23,CCOC(=O)c1ccc(N=c2sc(C(=O)OC)cc(=O)n2Cc2ccc3c(c2)OCO3)cc1,22.1%
24,CCOC(=O)C1CCCN(C2=NC(=O)/C(=C/c3ccc(OC)cc3)S2)C1 (stereo not given),-6.7%
25,CC(Oc1ccc(Cl)cc1Cl)c1nc(-c2ccc(NC(=O)c3ccccn3)cc2)no1 (stereo not given),-18.6%

row,SMILES,inhibition
1,CSC1=C(C#N)C(=O)NC(c2ccccc2O)S1 (stereo not given),-3.8%
2,Cc1cc(C(=O)NNS(=O)(=O)c2ccc(C(C)(C)C)cc2)nn1C(C)(C)C,-6.5%
3,O=C1COc2ccc(C(=O)COC(=O)CCc3ccc(S(=O)(=O)N4CCOCC4)cc3)cc2N1,1.2%
4,O=C1c2ccccc2C(=O)N1c1ncc(Cc2ccc(Cl)cc2)s1,25.4%
5,Oc1c(C=NCc2ccc(F)cc2)[nH]c2ccc(Br)c(Cl)c12,-16.1%
6,O/C=c1\ccc2cccc3nc(C(F)(F)F)nc1c23,38% (active)
7,CC(C)Cc1ccc(C(C)C(=O)O)cc1 (stereo not given),-13.2%
8,O=C(O)c1ccc(-c2ccc(-c3ccccc3)cc2)s1,93.5% (active)
9,COc1ccc(CCn2ccc(O)c(Cc3c(F)cccc3Cl)c2=O)cc1OC,55.5% (active)
10,COc1ccc(CNC(=O)/C=C/c2ccc(OCCCF)cc2)cc1,-6.2%
11,CC(=O)NCc1ccc(C(=O)CCl)cc1,-4%
12,CCOC(=O)c1nn(-c2ccc3c(c2)CCN3C(C)=O)cc1O,-27.8%
13,Cc1ccc2cc(NC(=O)CC(CC(=O)O)c3ccccc3)ccc2n1 (stereo not given),-10.4%
14,CC1CCc2cc(F)ccc2N1C(=O)CCC(=O)O (stereo not given),-29.7%
15,Cc1cc(C)c2c(C)nn(-c3ccccc3)c2n1,-3.5%
16,CC1=Nn2c(nc(-c3ccccc3)c2-c2ccccc2)NC(=O)C1Br (stereo not given),1.4%
17,O=[N+]([O-])c1cccc(/C=C/c2nc[nH]c2[N+](=O)[O-])c1,-10.5%
18,Cc1csc2c(N3CCN(C(=O)Nc4ccccc4)CC3)ncnc12,7.4%
19,O=C(c1ccc2nc(Cc3cccc(Cl)c3)oc2c1)N1CCC[C@H]1CO,-34%
20,Cc1cc(C)cc(N(C(=O)c2csnn2)C(C(=O)NC(C)(C)C)c2cccs2)c1 (stereo not given),10.5%
21,COc1cc(Cl)cc(/C=C/c2ccc3cccc(O)c3n2)c1OC,8.1%
22,CCOC(=O)c1nnn2c1nc(N1CCOCC1)c1ccccc12,3.1%
23,COc1ccccc1NC(=S)N(CCN1CCOCC1)Cc1ccccc1F,-31.9%
24,Cc1ccc(OCCCCNC2CCCC(C)C2C)c(C)c1 (stereo not given),-22.2%
25,Cc1ccccc1N(C(=O)Cc1ccsc1)C(C(=O)NC1CCCCC1)c1ccc(F)cc1 (stereo not given),-25.2%
